Test results taken from PubChem BioAssay AID624171 (National Center for Advancing Translational Sciences (NCATS), 2012).
Among all 410,000 compounds or so, about 1,200 (0.29%) were called active. Roughly 2% stayed inconclusive and do not appear here. Calls follow the shape of the dose curve; as a rule, active = well fitted activation curve with a large enough effect; inconclusive = small, poorly fitted or top-dose-only effect; inactive = flat fitted curve, though single readings scatter. The sample as a whole holds a higher share of actives than the screen did.

Assay: qHTS of Nrf2 Activators; also: nearly all actives have a fitted effect of over 65% in size; as to activation: % of control where 0% means no effect
Details: AREc32 ARE-luciferase reporter (MCF7-derived line), luminescence, 24 h; series mostly up to 46.1 µM
How it was run: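 Quantitative high-throughput format: AREc32 reporter cells, 1000 per well, received compound by pin transfer and were incubated 24 hr at 37 deg C, 5% CO2, before Steady-Glo luminescence detection.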
Potency is read from the fitted curve at half-maximal effect.

Potency, active:
O=C(Nc1cccc2ccccc12)c1onc2c1CCCC2 12.6 µM
O=C(Nc1nnc(-c2ccccc2F)s1)c1ccccc1F 3.16 µM
c1ccc(CSc2nnc(-c3ccco3)c(-c3ccco3)n2)cc1 12.6 µM
COc1ccc([N+](=O)[O-])cc1NC(=O)COC(=O)/C=C/c1ccco1 11.2 µM
O=C(Nc1ccc(Cl)cc1)c1ccsn1 11.2 µM
Cc1nc(-c2ccccc2)sc1-c1nnc(C2CC2)o1 15.8 µM
CCC1C/C(=C/c2cccs2)C(=O)/C(=C/c2cccs2)C1 (stereo unspecified) 5.62 µM
Nc1c(C(=O)c2cccs2)sc2nsc(SCCN3CCCCC3)c12 10 µM
CC(=O)N1CCN(S(=O)(=O)c2c(F)cc(F)c(Cl)c2F)CC1 11.2 µM
Cc1ccnc(NC(=O)c2ccco2)n1 12.6 µM
S=c1[nH]nc(-c2ccco2)n1/N=C/c1ccccc1 10 µM
O=C(CSc1nc2ccc([N+](=O)[O-])cc2[nH]1)c1ccc(Cl)cc1 11.2 µM
CN(C)CCN=c1cc(-c2ccccc2)oc2ccc(Cl)cc12 11.2 µM
O=C(CSc1c2c(nc3ccc(Cl)cc13)CCCC2)NCc1ccco1 11.2 µM
CCSc1nnc(-c2cc3c(s2)-c2ccccc2CC3)o1 12.6 µM
C#CCSc1nnc(-c2sc3ccccc3c2Cl)o1 4.47 µM
N#CC(=C1SC=CS1)c1nc(-c2ccccc2)cs1 7.08 µM
N#CC1=C(N)Oc2c(sc3ccccc23)C1c1ccco1 (stereo unspecified) 3.16 µM
NC(=O)COC(=O)/C=C/c1ccc2ccccc2n1 15.8 µM
O=C(CN1C(=O)COc2ccccc21)Nc1ccc(F)cc1 12.6 µM
O=C(Nc1ccccc1Cl)Nc1cccc2cccnc12 12.6 µM
O=C(c1ccc(F)cc1)n1c(=S)nc2ccccn21 2.51 µM
CCOc1cc(NC(=O)CCl)c(OCC)cc1NC(C)=O 14.1 µM

Potency, inactive:
O=S(=O)(c1cccs1)N1CCc2ccccc2C1
COCOc1cc(O)c(C(=O)/C=C/c2ccc(OCOC)c(OCOC)c2)c(OCOC)c1
Cc1c(Cl)cccc1NC(=O)c1noc2c1CCCC2
CCc1ccccc1NC(=O)c1ccc(F)c(S(=O)(=O)NC2CCCCCC2)c1
COc1cccc(N2CC(NC(=O)/C=C\c3ccccc3)CC2=O)c1 (stereo unspecified)
N#Cc1ccc(C2N=C(c3ccccc3)NO2)cc1 (stereo unspecified)
Fc1cccc(-n2ncc3c2ncn2nc(-c4ccccc4Cl)nc32)c1
CCOc1cc(-c2nnc(SCC(=O)NC3CCCCC3)nc2-c2ccc(OC)c(OCC)c2)ccc1OC
O=C(Nc1cc(-c2nc3ccccc3o2)ccc1Cl)c1cc([N+](=O)[O-])ccc1N1CCOCC1
Cc1c2cnn(-c3ccccc3)c(=O)c2c(C)n1C(C)C(=O)Nc1ccc(Br)cc1F (stereo unspecified)
Cc1cccc(NC(=O)Cn2nc(-c3ccc(Cl)cc3)c3ccccc3c2=O)c1
CCc1nn(CC(=O)NCC(C)c2ccccc2)c(=O)c2cc3occc3n12 (stereo unspecified)
CCOCC(=O)Nc1cc(OC)c(Cl)cc1OC
COc1cc(Cl)c(NC(=O)CC(C)S(=O)(=O)c2cc3c(cc2C)NC(=O)CO3)c(OC)c1 (stereo unspecified)
O=S(=O)(c1ccc2nc(NCc3ccccc3Cl)ccc2c1)N1CCCCC1
Cc1cccc(S(=O)(=O)c2cn(Cc3ccccc3)c3cc(N4CCOCC4)c(F)cc3c2=O)c1
Cc1csc(NC(=O)C2CCN(S(=O)(=O)c3ccccc3)CC2)n1
CCOC(=O)c1ccc2c(c1)N(Cc1cccc(OC)c1)C(=O)c1ccccc1S2(=O)=O
CC(=O)c1cccc(NC(=O)CSc2nc3c(c(=O)[nH]2)CCC3)c1
Cc1cccc(NC(c2cccc(F)c2)c2ccc3ccc(C)nc3c2O)n1 (stereo unspecified)
CCOc1ccc2nc(N3CCCC(C(=O)Nc4cc(C)ccc4C)C3)sc2c1 (stereo unspecified)
CCOCCCNC(=O)c1c(NC(=O)Cc2coc3ccc(C)cc23)sc2c1CCC2
CCOc1cc(NC(=O)c2ccccc2C(=O)O)c(OCC)cc1NC(=O)c1ccccc1F
Cc1ccccc1CNC(=O)Cn1c(C)c2cnn(-c3ccccc3)c(=O)c2c1C
COc1ccc(Cc2nnc(SCC(=O)c3cccc([N+](=O)[O-])c3)n2C)cc1
CCOC(=O)c1ccc(NC(=O)c2csc3c2CCCCC3)cc1
N#CC(=C1CCCC1)c1nc(-c2ccc(Cl)cc2)cs1
CC(=O)c1ccc(NC(=O)CSc2c(C(C)C)cnc3c2c(=O)n(C)c(=O)n3C)cc1
CCOc1ccccc1C(=O)Nc1ccc2c(c1)N(C)C(=O)c1ccccc1S2
COc1ccc(OCCCC(=O)OC(C)C(=O)Nc2ccccc2[N+](=O)[O-])cc1 (stereo unspecified)
CCCOC(=O)c1c(NC(=O)c2cc3nc(-c4ccc(OC)cc4)cc(C(F)(F)F)n3n2)sc2c1CCCC2
CNc1ccc(-c2nc(-c3ccccc3C)no2)cc1[N+](=O)[O-]
CCOc1ccc(CCNC(=O)c2csc3c2CCCCC3)cc1
CCN(CC)CCNc1ncnc2c1cnn2-c1cc(Cl)ccc1C
O=C(NCc1ccc2c(c1)CCN2C(=O)c1ccccc1)Nc1cc(F)ccc1F
O=C(Nc1c(-c2ccc(F)cc2)nc2ccccn12)c1cccc(F)c1
O=C(Nc1nc2c(s1)CCCC2)c1ccccc1F
Cc1cccc(C(=O)Nc2ccc(-c3nc4ncccc4o3)cc2C)c1
CC(=O)c1cccc(NC(=O)c2nc(-c3ccccc3)n(-c3cccc(C)c3)n2)c1
Cn1nc(-c2ccccc2)c(-c2ccccc2)c(C(=O)Nc2ccc(S(N)(=O)=O)cc2)c1=O
COc1ccccc1NC(=O)c1cc(S(=O)(=O)NCCc2ccccc2)ccc1F
CCC(=O)Nc1cccc(-c2nc3cc(C)ccc3o2)c1
CSc1ccccc1NC(=O)CCS(=O)(=O)c1nc(-c2cccs2)cc(C(F)(F)F)n1
O=C(Nc1ccc(Cl)cc1)c1csc([C@@H]2O[C@H](CO)[C@H](O)[C@H](O)[C@H]2O)n1
O=C(Nc1ccccc1F)c1ccccc1-c1ccc(C(F)(F)F)cc1
CCS(=O)(=O)N1CCN(C(=O)c2cccs2)CC1
CC(OC(=O)CN1C(=O)COc2ccccc21)C(=O)NCc1ccc(F)cc1 (stereo unspecified)
CC(Nc1ccc(-c2nc(-c3ccco3)no2)cc1[N+](=O)[O-])c1ccccc1 (stereo unspecified)
Cc1c(CCNC(=O)c2ccc(C(F)(F)F)cc2)sc2nc(-c3ccc(F)cc3)nn12
O=C(c1ccc(F)cc1)N1CCCC(C(=O)N2CCCCC2)C1 (stereo unspecified)
CC(C)(C)OC(=O)N1CCC(c2c(C(=O)NCCc3ccsc3)cnn2-c2ccc(F)cc2F)CC1
COc1ccc(-n2c(C)nc3c(cnn3-c3ccc(F)cc3)c2=O)cc1
O=C(Nc1cccc(Cl)c1)c1csnn1
Cc1ccc(-c2csc(C(C#N)=C(O)CN3CCN(C(=O)c4ccco4)CC3)n2)cc1
Cc1c(CNC(C)c2ccccc2)c(C(=O)O)c(C)n1Cc1c(F)cccc1Cl (stereo unspecified)
S=c1[nH]nc(/C=C/c2ccccc2)o1
COc1ccc(C(=O)Nc2onc3c2CCCC3)cc1
CCCCN(CCCNC(=O)c1cc(Nc2ccccc2OC)nc2ccccc12)c1ccccc1
Cc1ccccc1CNC(=O)CCCn1nc(C)c2sc3ccccc3c2c1=O
Fc1ccc(C(Nc2ccc(Cl)c(C(F)(F)F)c2)c2nnc(-c3ccccc3)o2)cc1 (stereo unspecified)
O=C1/C(=C/c2cccs2)CCC1C1CCCC1 (stereo unspecified)
COc1cccc(C(=O)NCc2ccc3c(c2)CCN3C(=O)c2ccncc2)c1
COc1ccc(-c2nc3scc(CCNS(=O)(=O)c4cc(F)ccc4OC)n3n2)cc1OC
COc1cc(NC(=O)c2cc(C3CC3)nc3c2c(C)nn3-c2ccccc2)cc(OC)c1
Cc1cc(C)c(-c2n[nH]c3c2C(c2ccccc2F)N(CCO)C3=O)c(O)c1 (stereo unspecified)
O=C(c1c(F)cccc1Cl)N1CCN(S(=O)(=O)c2ccc3c(c2)OCCCO3)CC1
Cc1ccc(-c2nc(SCc3ccc(Br)cc3)n3[nH]c(=O)cc3n2)cc1
Cc1nc2ccc(S(=O)(=O)NC(C(=O)NCc3ccccc3Cl)C(C)C)cc2s1 (stereo unspecified)
Cc1csc2nc(COc3ccc(NC(=O)COc4ccccc4)cc3)cc(=O)n12
O=S(=O)(c1ccc(C2CCCCC2)cc1)N1CCN(c2ccc(Cl)c(Cl)c2)CC1
O=C(CSc1nc(Nc2ccc(F)c(F)c2)c2ccccc2n1)c1ccc(Cl)cc1
Cc1ccccc1CS(=O)(=O)CC1Nc2ccc(C(=O)NCc3ccc(Cl)cc3)cc2NC1=O (stereo unspecified)
Cc1cc(NC(=O)c2ccc(-c3ccc(Cl)cc3)o2)cc(-c2nc3ncccc3o2)c1O
CC(C)c1ccc(C2CC(=O)N3CN(C4CCCCC4)CSC3=C2C#N)cc1 (stereo unspecified)
Cc1ccc(Cc2nc3ccccc3nc2SCC(=O)Nc2cccc(C(F)(F)F)c2)cc1
CCC(C(=O)Nc1cc(OC)ccc1OC)n1c(=O)c(C(F)(F)F)nc2ccccc21 (stereo unspecified)
Cc1cc(C)cc(NC(=O)c2cnc3sc(N4CCCC4)nn3c2=O)c1
CN(C)CCCn1c(-c2ccc(Cl)cc2)csc1=Nc1ccccc1
COc1ccc(-n2c(=O)c3ccccc3n(Cc3ccccc3Cl)c2=O)cc1
O=C(Nc1ccc(OC(F)(F)F)cc1)C1CCCN(S(=O)(=O)c2ccc(Br)s2)C1 (stereo unspecified)
O=C(COc1ccccc1F)Nc1ccc(C(=O)OCc2cc(=O)n3nc(C4CC4)sc3n2)cc1
CN(C)C(=O)CSc1n[nH]c(-c2ccco2)n1
CCN(CC)c1cc(NC2CCCCC2)c2c3c(onc13)-c1ccccc1C2=O
O=C(c1cnc(Cl)c(Cl)c1)N1CCN(S(=O)(=O)c2ccc(F)cc2)CC1
O=C(CN1C(=O)COc2ccc(Cl)cc21)Nc1ccc(N2CCOCC2)cc1
CCc1cc2c(cc(C(=O)OC)n2Cc2nc(-c3ccc(C)cc3)oc2C)s1

activation, inactive:
Cc1ccc(NC2=C(Cl)C(=O)OC2OC(=O)c2ccccc2C)cc1 (stereo unspecified) 0.434% [at 9.22 µM]
C=CCSc1nsc(NC(=O)Nc2cccc(C(C)=O)c2)n1 -0.163% [at 9.22 µM]
